Measured values reported in PubChem BioAssay (Tox21).
Inconclusive results are not listed. Calls of active or inactive are those of the source. Unless noted, calls come from the whole dose curve.

Key:
[1] = Nuclear factor erythroid 2-related factor 2/antioxidant responsive element (Nrf2/ARE) small molecule agonists: qHTS cell viability counter screen in human keratinocytes (AID 1919968; active = well fitted curve in the direction sought with a large enough effect in the repeat runs; an effect the other way counts as inactive or inconclusive; note: nearly all actives have a fitted effect of over 55% in size)
Summary of the method: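 KeratinoSens cells (HaCaT keratinocytes stably carrying an ARE-luciferase reporter) were seeded at 1,500 cells/well and rested 5 h at 37 C/5% CO2. They were then exposed to compounds in DMSO for 23 h. Viability was read by CellTiter-Fluor fluorescence after 1 h.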

[2] = Nuclear factor erythroid 2-related factor 2/antioxidant responsive element (Nrf2/ARE) small molecule agonists: luciferase reporter gene qHTS assay in human keratinocytes (AID 1919969); note: nearly all actives have a fitted effect of over 35% in size
[3] = molecular target: Gonadotropin-releasing hormone receptor (Homo sapiens) (UniProt P30968); test: Human gonadotropin-releasing hormone receptor (GnRHR) small molecule agonists, calcium flux assay in GnRHR-HEK293 cells (AID 1920063); note: nearly all actives have a fitted effect of over 35% in size
Gonadotropin-releasing hormone receptor (Homo sapiens), sequence (P30968 whole entry, looked up): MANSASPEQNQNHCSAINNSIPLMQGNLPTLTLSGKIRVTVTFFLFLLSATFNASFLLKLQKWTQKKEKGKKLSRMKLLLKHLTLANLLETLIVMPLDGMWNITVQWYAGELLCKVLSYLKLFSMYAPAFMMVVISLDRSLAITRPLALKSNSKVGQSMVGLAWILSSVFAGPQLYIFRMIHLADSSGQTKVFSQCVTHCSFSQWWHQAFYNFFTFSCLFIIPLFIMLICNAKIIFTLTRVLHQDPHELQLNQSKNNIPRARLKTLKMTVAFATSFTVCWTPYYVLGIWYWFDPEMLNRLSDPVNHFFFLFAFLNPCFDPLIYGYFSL
Summary of the method: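 HEK293 cells stably expressing human GnRHR were plated 18 h at 37 °C, loaded with calcium dye 1 h at 37 °C, then given compound in agonist mode; fluorescence (Ex/Em 480/540) read kinetically for 3 min at 1 s intervals.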

[4] = molecular target: KiSS-1 receptor (Homo sapiens) (UniProt Q969F8); test: Human kisspeptin (KISS1R) small molecule agonists, calcium flux assay in KISS1R-HEK293 cells (AID 1920064; active = well fitted curve in the direction sought with a large enough effect in the repeat runs; an effect the other way counts as inactive or inconclusive)
KiSS-1 receptor (Homo sapiens), sequence (Q969F8 whole entry, looked up): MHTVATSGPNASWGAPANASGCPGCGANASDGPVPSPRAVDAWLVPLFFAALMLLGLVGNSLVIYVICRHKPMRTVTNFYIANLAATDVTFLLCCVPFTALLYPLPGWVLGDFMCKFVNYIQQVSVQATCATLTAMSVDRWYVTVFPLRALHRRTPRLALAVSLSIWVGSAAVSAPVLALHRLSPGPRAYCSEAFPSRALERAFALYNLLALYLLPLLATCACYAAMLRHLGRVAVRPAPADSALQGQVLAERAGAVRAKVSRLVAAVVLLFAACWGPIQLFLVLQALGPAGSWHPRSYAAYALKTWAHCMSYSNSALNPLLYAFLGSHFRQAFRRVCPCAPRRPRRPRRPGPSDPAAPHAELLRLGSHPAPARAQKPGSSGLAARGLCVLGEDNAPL
Summary of the method: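 HEK293 cells stably expressing human KISS1R were plated 18 h at 37 °C, loaded with calcium dye for 1 h at 37 °C, then given compound by pin tool. Fluorescence (Ex/Em 480/540) was read kinetically for 3 min.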

[5] = G protein-coupled receptor (GPCR) small molecule agonists, calcium flux assay: HEK293 wild type cell line counter screen (AID 1920065)
Summary of the method: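 Cells were plated and cultured 18 h at 37 C/5% CO2, then loaded with calcium dye for 1 h at 37 C. Compounds in DMSO were pin-transferred in agonist mode, and fluorescence (Ex/Em 480/540) was read kinetically for 3 min at 1 s intervals.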

[6] = p53 small molecule agonists, cell-based qHTS assay with human liver microsomes (AID 1963577)
Summary of the method: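 p53RE-bla reporter cells were pre-incubated 5 h at 37 C, then treated with compounds plus human liver microsomes (0.5 mg/mL final) and NADPH (0.5 mg/mL final) for 16 h at 37 C. Beta-lactamase activity was read by LiveBLAzer fluorescence after 2 h at room temperature.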

[7] = p53 small molecule agonists, cell-based qHTS assay with rat liver microsomes (AID 1963578)
Summary of the method: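 p53RE-bla cells were exposed to compounds together with rat liver microsomes (0.5 mg/mL final) and NADPH (0.5 mg/mL final) for 16 h at 37 C, then read by LiveBLAzer beta-lactamase fluorescence after 2 h at room temperature.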

[8] = p53 small molecule agonists, cell-based qHTS assay with human liver microsomes: qHTS cell viability counter screen (AID 1963579); note: nearly all actives have a fitted effect of over 45% in size
Summary of the method: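 p53RE-bla cells (4,000/well) were pre-incubated 5 h at 37 C, then given compounds in DMSO plus human liver microsomes (0.5 mg/mL final) and NADPH (0.5 mg/mL final) for 16 h at 37 C. Viability was read by CellTiter-Glo luminescence.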

[9] = p53 small molecule agonists, cell-based qHTS assay with rat liver microsomes: qHTS cell viability counter screen (AID 1963580); note: nearly all actives have a fitted effect of over 45% in size
Summary of the method: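 HCT-116 p53RE-bla, 4,000 cells/well, 5 h pre-incubation; cpd + rat liver microsomes 0.5 mg/mL + NADPH 0.5 mg/mL (final); 16 h, 37 C; CellTiter-Glo, 30 min RT; luminescence.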

[10] = p53 small molecule agonists, cell-based qHTS assay: qHTS cell viability counter screen (AID 1963581); note: nearly all actives have a fitted effect of over 45% in size
Summary of the method: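 p53RE-bla HCT-116 cells were exposed to compounds for 16 h at 37 C; after the beta-lactamase FRET read in the same wells, CellTiter-Glo was added and luminescence (intracellular ATP) read after 30 min at room temperature.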

[11] = p53 small molecule agonists, cell-based qHTS assay (AID 1963582; active = well fitted activation curve with a large enough effect in the signal ratio in the repeat runs, not every such curve was filed as active; the % refers to the signal ratio)
Summary of the method: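 p53RE-bla beta-lactamase reporter cells rested 5 h at 37 C/5% CO2, then received compounds in DMSO by pin transfer and were incubated 16 h at 37 C. LiveBLAzer B/G FRET substrate was loaded for 2 h at room temperature before fluorescence reading.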

[12] = molecular target: 5-hydroxytryptamine receptor 2A (Homo sapiens) (UniProt P28223); test: 5-hydroxytryptamine receptor 2A (HTR2A) small molecule antagonists, cell-based qHTS assay (AID 1963586); note: nearly all actives have a fitted effect of over 45% in size
5-hydroxytryptamine receptor 2A (Homo sapiens), sequence (P28223 whole entry, looked up): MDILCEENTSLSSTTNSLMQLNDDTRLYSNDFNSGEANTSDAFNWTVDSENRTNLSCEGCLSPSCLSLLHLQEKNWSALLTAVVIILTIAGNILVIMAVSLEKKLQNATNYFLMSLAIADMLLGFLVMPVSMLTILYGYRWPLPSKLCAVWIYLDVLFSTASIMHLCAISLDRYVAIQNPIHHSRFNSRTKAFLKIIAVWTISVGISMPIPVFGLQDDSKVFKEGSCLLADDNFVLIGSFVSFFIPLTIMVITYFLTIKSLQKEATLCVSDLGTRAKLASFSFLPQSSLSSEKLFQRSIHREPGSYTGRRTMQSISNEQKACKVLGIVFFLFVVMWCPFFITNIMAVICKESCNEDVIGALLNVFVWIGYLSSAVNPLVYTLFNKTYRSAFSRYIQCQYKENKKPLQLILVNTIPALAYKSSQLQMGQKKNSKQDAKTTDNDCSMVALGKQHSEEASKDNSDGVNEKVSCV
Summary of the method: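 Antagonist-mode intracellular calcium assay: DOI (4 nM) added after 5 min compound pre-incubation at room temperature to dye-loaded HTR2A-CHO cells. Fluorescence followed for 3 min, sampled every second.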

[13] = molecular target: 5-hydroxytryptamine receptor 2A (Homo sapiens) (UniProt P28223); test: 5-hydroxytryptamine receptor 2A (HTR2A) small molecule agonists, cell-based qHTS assay (AID 1963587); note: nearly all actives have a fitted effect of over 30% in size
Summary of the method: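 Kinetic calcium-flux fluorescence (2 min, 1 sec intervals) after compound addition in agonist mode. HTR2A-CHO cells were cultured 18 h, then dye-loaded 1 h at 37 C.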

[14] = molecular target: Muscarinic acetylcholine receptor M1 (Homo sapiens) (UniProt P11229); test: Cholinergic receptor muscarinic 1 (CHRM1) small molecule antagonists, cell-based qHTS assay (AID 1963588); note: nearly all actives have a fitted effect of over 40% in size; note: potency is the fitted concentration of half-maximal effect
Muscarinic acetylcholine receptor M1 (Homo sapiens), sequence (P11229 whole entry, looked up): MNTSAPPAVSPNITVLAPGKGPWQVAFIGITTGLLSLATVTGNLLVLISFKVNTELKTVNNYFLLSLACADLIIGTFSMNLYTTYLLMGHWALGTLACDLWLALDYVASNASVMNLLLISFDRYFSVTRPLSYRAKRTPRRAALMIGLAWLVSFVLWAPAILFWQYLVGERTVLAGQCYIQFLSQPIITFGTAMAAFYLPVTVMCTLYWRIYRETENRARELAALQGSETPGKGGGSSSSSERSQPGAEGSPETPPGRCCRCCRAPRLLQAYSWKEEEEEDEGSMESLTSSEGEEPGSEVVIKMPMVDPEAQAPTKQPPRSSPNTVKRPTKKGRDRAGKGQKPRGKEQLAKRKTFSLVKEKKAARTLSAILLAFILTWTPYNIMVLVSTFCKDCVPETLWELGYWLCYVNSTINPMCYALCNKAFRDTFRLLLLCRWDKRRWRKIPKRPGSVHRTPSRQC
Summary of the method: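 CHRM1-CHO calcium-flux assay, antagonist mode. Cells were seeded 18 h, dye-loaded 1 h at 37 C and given compound for 5 min at RT, then acetylcholine was added at 50nM. FDSS fluorescence was read 3 min; 15 concentrations, three runs.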

[15] = molecular target: Muscarinic acetylcholine receptor M1 (Homo sapiens) (UniProt P11229); test: Cholinergic receptor muscarinic 1 (CHRM1) small molecule agonists, cell-based qHTS assay (AID 1963589); note: nearly all actives have a fitted effect of over 35% in size
Summary of the method: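 CHO cells stably expressing human CHRM1, seeded 18 h at 37 C/5% CO2, dye-loaded 1 h at 37 C, then given compound in agonist mode; intracellular calcium fluorescence read kinetically at 1 s intervals. Fifteen concentrations, three independent runs.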

[16] = cAMP Responsive Elements (CRE) small molecule agonists, cell-based qHTS assay (AID 1963590)
Summary of the method: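 CRE-bla HEK 293T cells in DMEM with 10% dialyzed FBS, NEAA, pyruvate and 25 mM HEPES were plated 18 h at 37 C/5% CO2, then exposed to compounds in DMSO for 3 h before LiveBLAzer B/G FRET substrate addition.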

[17] = cAMP Responsive Elements (CRE) small molecule antagonists, cell-based qHTS assay (AID 1963591; active = well fitted inhibition curve with a large enough effect in the signal ratio in the repeat runs, not every such curve was filed as active; the % refers to the signal ratio)
Summary of the method: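 CRE-bla HEK293T cells were plated 18 h at 37 °C/5% CO2, pinned with compound in DMSO, then stimulated with NKH477 at 0.25 uM final for 3 h. LiveBLAzer B/G FRET substrate was added and plates incubated 2 h at room temperature.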

[18] = molecular target: Beta-2 adrenergic receptor (Homo sapiens) (UniProt P07550); test: Adrenergic beta2 receptor (ADRB2) small molecule antagonists, cell-based qHTS assay (AID 1963592); note: series mostly up to about 92 µM; nearly all actives have a fitted effect of over 50% in size
Beta-2 adrenergic receptor (Homo sapiens), sequence (P07550 whole entry, looked up): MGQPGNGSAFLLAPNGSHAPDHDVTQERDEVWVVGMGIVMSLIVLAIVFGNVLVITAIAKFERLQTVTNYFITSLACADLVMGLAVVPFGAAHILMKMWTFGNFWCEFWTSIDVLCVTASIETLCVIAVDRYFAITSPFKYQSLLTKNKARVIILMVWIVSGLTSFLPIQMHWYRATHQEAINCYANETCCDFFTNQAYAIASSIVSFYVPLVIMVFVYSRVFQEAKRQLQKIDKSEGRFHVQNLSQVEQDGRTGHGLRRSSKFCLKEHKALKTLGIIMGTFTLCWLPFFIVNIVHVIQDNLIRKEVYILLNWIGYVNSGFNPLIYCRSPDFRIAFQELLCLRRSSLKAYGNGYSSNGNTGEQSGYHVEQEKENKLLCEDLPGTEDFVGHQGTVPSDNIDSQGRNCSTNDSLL
Summary of the method: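 Cells (CHO, stable ADRB2 overexpression) incubated 18-20hr at 37C; compounds added from DMSO; agonist mix (1nM isoproterenol, 100uM IBMX, 25uM Ro-20-1724) added; 0.5hr RT; d2-cAMP and anti-cAMP-cryptate added; 1hr RT; 665/615 nm read.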

[19] = molecular target: D(2) dopamine receptor (Homo sapiens) (UniProt P14416); test: Dopamine D2 receptor (DRD2) small molecule agonists, cell-based qHTS assay (AID 1963594); note: nearly all actives have a fitted effect of over 35% in size
D(2) dopamine receptor (Homo sapiens), sequence (P14416 whole entry, looked up): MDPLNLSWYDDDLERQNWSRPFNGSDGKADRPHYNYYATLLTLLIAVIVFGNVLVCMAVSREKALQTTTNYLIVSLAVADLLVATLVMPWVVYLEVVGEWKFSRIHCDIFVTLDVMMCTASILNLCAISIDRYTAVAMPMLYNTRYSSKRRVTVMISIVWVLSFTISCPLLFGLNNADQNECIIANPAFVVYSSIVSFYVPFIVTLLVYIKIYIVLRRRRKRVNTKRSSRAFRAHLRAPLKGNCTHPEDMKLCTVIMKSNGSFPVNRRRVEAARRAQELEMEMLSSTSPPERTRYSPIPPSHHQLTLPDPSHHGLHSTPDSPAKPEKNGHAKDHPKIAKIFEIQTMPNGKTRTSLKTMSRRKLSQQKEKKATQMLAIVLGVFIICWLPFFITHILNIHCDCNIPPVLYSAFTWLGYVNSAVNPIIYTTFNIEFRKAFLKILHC
Summary of the method: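 cAMP accumulation in DRD2-HEK293 cells measured by HTRF after 1 h detection; compounds added 10 min before NKH477 (200nM […]) forskolin-analogue stimulation, 30 min at room temperature, with Ro20-1724 present at 0.1 mM final.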

[20] = molecular target: D(2) dopamine receptor (Homo sapiens) (UniProt P14416); test: Dopamine D2 receptor (DRD2) small molecule antagonists, cell-based qHTS assay (AID 1963595; active = well fitted inhibition curve with a large enough effect in the signal ratio in the repeat runs, with a control signal flat; the % refers to the signal ratio)
Summary of the method: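 In this cell-based antagonist screen, compounds act for 10 min at room temperature before a 30 min challenge with 12 nM quinpirole and 200 nM NKH477. cAMP is quantified by HTRF competition in DRD2-HEK293 cells containing 0.1 mM Ro20-1724.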

Measured: Potency

C=CCBr
inactive: all assays above

c1ccoc1
inactive: all assays above

CCC1(CC)C(=O)C=CNC1=O
inactive: all assays above

Clc1ccc(Cl)cc1
inactive: all assays above

CC(C)(O)C(Cl)(Cl)Cl
not listed: [20]
inactive: all other assays above

ClCC(Cl)CCl
inactive: all assays above

O=[N+]([O-])O[C@H]1CO[C@H]2[C@@H]1OC[C@H]2O[N+](=O)[O-]
not listed: [19]
inactive: all other assays above

CCCCCCCCCCOC(=O)c1ccccc1C(=O)OCCCCCCCCCC
inactive: all assays above

CC(C)[N+](C)(CCC(C(N)=O)(c1ccccc1)c1ccccc1)C(C)C
active: [14] 2.3 nM
inactive: all other assays above

CC(=[OH+])/C=C(/C)[O-].CC(=[OH+])/C=C(\C)[O-].CC(=[OH+])/C=C(\C)[O-].[Fe]
inactive: all assays above

CC(C#N)CCC#N (stereo not drawn)
inactive: all assays above

CN1C(=O)NC(=O)C(C)(C2=CCCCC2)C1=O (stereo not drawn)
inactive: all assays above

ClCOCCl
inactive: all assays above

Cc1cc(Cl)ccc1OC(C)C(=O)O (stereo not drawn)
inactive: all assays above
